# Results filed as inconclusive are left out. Active and inactive are the calls of the source. Calls come from the whole dose curve; as a rule, active = well fitted inhibition curve with a large enough effect; inconclusive = small, poorly fitted or top-dose-only effect; inactive = flat fitted curve, though single readings scatter.
# Biological target: Calcium and integrin-binding protein 1 (Homo sapiens) (UniProt Q99828)
# Experiment: Primary qHTS for Identification of Calcium Integrin Binding Protein 1 (CIB1) Competitor (AID 1508620); note: top concentration of the series differs between compounds
# Details: CIB1-GST / FITC-alphaIIb peptide fluorescence polarization; series mostly up to 114 µM; activity change, negative = inhibition: at the top concentration
# How it was run: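 Fluorescence polarization competition: GST-tagged CIB1 (1 uM final) preincubated with compound 15 min at room temperature, then FITC-labelled alphaIIb peptide (100 nM final) added. After 15 min at room temperature, polarization read at Ex 480/Em 540.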
# % is set by controls: 0 for no effect and ±100 for the full control effect.
# Chain of Calcium and integrin-binding protein 1 (Homo sapiens) (Q99828 whole entry, looked up): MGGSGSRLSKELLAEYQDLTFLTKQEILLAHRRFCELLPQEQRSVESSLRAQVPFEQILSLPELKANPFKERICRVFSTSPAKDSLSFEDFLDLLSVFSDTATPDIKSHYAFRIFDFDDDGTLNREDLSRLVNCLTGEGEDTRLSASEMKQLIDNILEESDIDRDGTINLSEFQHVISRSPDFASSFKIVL
Structure (SMILES),"activity change, negative = inhibition",Potency
Cc1cc2c(s1)c1cnn(Cc3ccc(F)c(F)c3F)c(=O)c1n2C,5.28% (inactive),–
CC(=O)Nc1sc2c(c1-c1cccc3[nH]ncc13)CCNC2,-1.12% (inactive),–
O=C(CNC(=O)c1ccc(Cl)cc1)OC(C(=O)Nc1cc(C(F)(F)F)ccc1Cl)c1ccccc1 (centres undefined),4.17% (inactive),–
O=C1Cc2cc(S(=O)(=O)N3CCN(c4ccc(Br)cc4)CC3)ccc2N1,0.193% [at 228 µM] (inactive),–
O=C(Cc1ccccc1)Nc1sc2c(c1C(=O)Nc1cccc(Cl)c1)CCCC2,2.91% (inactive),–
COc1ccc(C2Nc3ccccc3C(=O)N2Cc2ccco2)cc1COc1ccccc1 (centres undefined),–,inactive
COc1cc(C2Nc3ccccc3C(=O)N2Cc2ccccc2)ccc1OCc1ccc(NC(C)=O)cc1 (centres undefined),-0.0571% (inactive),–
CCOC(=O)C1CCN(C(=O)C2(NC(=O)Nc3ccccc3Cl)CCCCC2)CC1,1.89% (inactive),–
O=C(O)c1ccc2c(c1)C(=O)N([C@@H](Cc1ccc(O)cc1)C(=O)O)C2=O,-6.08% (inactive),–
Cc1cc2c(s1)c1cnn(Cc3ccc(C(F)(F)F)cc3F)c(=O)c1n2C,1.77% (inactive),–
CCOc1ccccc1-c1nnc2n1N=C(c1cc(OC)cc(OC)c1)CS2,-1.16% (inactive),–
CCCCN(C)C(=O)Cn1nc(-c2cccc(C)c2)ccc1=O,-0.981% (inactive),–
COc1ccc(C2Nc3ccccc3C(=O)N2Cc2ccccc2)cc1COc1c(C)cc(NC(C)=O)cc1C (centres undefined),-0.44% (inactive),–
CC(=O)Nc1sc2c(c1C(=O)c1ccccc1)CCN(C(C)C)C2,-13.9% (inactive),–
CC(C)(C)OC(=O)NCC(=O)NNC(=O)c1cc2ccccc2[nH]1,-2.65% (inactive),–
Cc1cc(C)nc(NC(=S)N2CCN(c3ccc4occc4c3)CC2)c1,-10.3% (inactive),–
OC(c1ccccc1)(c1ccccc1)c1cnc2ccccn12,-4.38% (inactive),–
COc1ccc(C2Nc3ccccc3C(=O)N2Cc2ccccc2C)cc1COc1ccc(NC(C)=O)cc1 (centres undefined),4.5% (inactive),–
CN(C)c1ccc(C2N=C(Nc3nc4ccccc4o3)NC3=C2C(=O)CCC3)cc1 (centres undefined),-9.09% (inactive),–
Cc1cc(NS(=O)(=O)c2ccc(NC(=O)Cc3ccc(C)c(F)c3)cc2)no1,-8.3% (inactive),–

Structure (SMILES),"activity change, negative = inhibition",Potency
COc1cccc(C2c3c(ncn(-c4cccc(OC)c4)c3=N)Oc3ccc4ccccc4c32)c1 (centres undefined),8.33% (inactive),–
Cc1cc(NS(=O)(=O)c2ccc(NC(=O)Cc3ccc(Cl)cc3Cl)cc2)no1,-17% (inactive),–
CCOc1ccc(CCNC(=O)c2csc(Br)n2)cc1OCC,3.56% (inactive),–
COc1ccnc(NC(=S)N2CCN(c3ccc(Cl)cc3Cl)CC2)c1,-10.9% (inactive),–
Cc1ccc(C)c(OC2=NS(=O)(=O)c3ccccc32)c1,-4.55% (inactive),–
CCN1CCN(C(=O)CCN(CC(C)C)c2nc(-c3cccs3)nc3ccccc23)CC1,0.586% (inactive),–
O=C1CCCC2=C1C(c1[nH]ncc1Cl)N=C(Nc1nccs1)N2 (centres undefined),-7.13% (inactive),–
NC(=O)C1CCN(c2nc(-c3cccs3)cs2)CC1,-2.72% (inactive),–
Cc1ccc(NS(=O)(=O)c2cc3c(cc2-c2ccccc2)NC(=O)CO3)cc1C,4.27% (inactive),–
Cc1c(C(=O)OCC2CCCC2)[nH]c2c1C(=O)CC(c1ccco1)C2 (centres undefined),4.49% (inactive),–
O=S(=O)(NCC1CCC(NS(=O)(=O)c2c(F)cccc2F)CC1)c1ccc2c(c1)OCCO2 (centres undefined),7.67% (inactive),–
Cc1ccc(OCCn2c(CCNC(=O)c3cc(F)cc(F)c3)nc3ccccc32)cc1,-7.19% (inactive),–
COc1cc(F)c(S(=O)(=O)N2CCCN(S(=O)(=O)c3ccc(N)cc3)CC2)c(F)c1,-0.108% (inactive),–
COc1cc(-c2ccc3ncnc(NCc4nc(C)cs4)c3c2)cc(OC)c1OC,-5.4% (inactive),–
COc1cccc(CNc2ccc([S+](=O)([O-])Nc3ccccc3)cc2)c1Cl,6.76% (inactive),–
O=C(NCc1ccccc1)C1CCN(c2nc(-c3ccc(Br)cc3)cs2)CC1,-13.4% (inactive),–
O=C1CCCC2=C1C(c1[nH]ncc1Cl)N=C(Nc1ccccc1)N2 (centres undefined),-6.72% (inactive),–
COc1cc(OC)cc(C2=Nn3c(nnc3-c3ccccc3OC)SC2)c1,4.58% (inactive),–
COc1ccc(NC(=O)Nc2ccc(-c3nc4ccccc4[nH]3)cc2)cc1OC,-17.5% (inactive),–

# Reference: PubChem BioAssay (NCATS)
